Where “and” joins values, the source holds several entries; their conditions need not be identical. Equal entries are not always repeated. Records with an inconclusive call do not appear. Where a structure was tested more than once in an assay, its records may differ in their call. Calls of active or inactive are those of the source. Unless noted, calls follow the shape of the dose curve; as a rule, active = well fitted curve in either direction with a large enough effect (not every such curve was filed as active); inconclusive = small, poorly fitted or top-dose-only effect, or another doubt; inactive = flat fitted curve, though single readings scatter. A value given as a limit tells only on which side of the number the result lay.

A short description of assay [1]: AP1 Signaling Pathway (AID 357).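 Also: ME-180 reporter cells stimulated with EGF at its EC50 level; % is scaled to controls: 0 for no effect and ±100 for the full control effect.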 The method, boiled down: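 Titration-series screen for positive or negative modulators of EC50 EGF-induced signaling in ME-180 cells carrying an AP-1-driven beta-lactamase reporter. After 5 hours at 37 degrees Celsius, CCF4 460nm/530nm emission ratio gave %Activity; AC50 values derived.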
In assay [2] the target is Cytochrome P450 1A2 (Homo sapiens) (UniProt P05177). Kind of assay: p450-cyp1a2 (AID 410; calls by dose curve; also: potency is read from the fitted curve at half-maximal effect;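 as to activity change, negative = inhibition: -100% = full effect of reference inhibitor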). The method, boiled down: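 20nM CYP1A2 with 100uM Luciferin-ME (at Km) in 100mM KPO4; compound preincubated 10 min, NADPH regeneration added, 60 min at room temperature. Luciferin quantified by luminescence after detection reagent; normalized to 57 uM furafylline.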
Cytochrome P450 1A2 (Homo sapiens), sequence (P05177 whole entry, looked up): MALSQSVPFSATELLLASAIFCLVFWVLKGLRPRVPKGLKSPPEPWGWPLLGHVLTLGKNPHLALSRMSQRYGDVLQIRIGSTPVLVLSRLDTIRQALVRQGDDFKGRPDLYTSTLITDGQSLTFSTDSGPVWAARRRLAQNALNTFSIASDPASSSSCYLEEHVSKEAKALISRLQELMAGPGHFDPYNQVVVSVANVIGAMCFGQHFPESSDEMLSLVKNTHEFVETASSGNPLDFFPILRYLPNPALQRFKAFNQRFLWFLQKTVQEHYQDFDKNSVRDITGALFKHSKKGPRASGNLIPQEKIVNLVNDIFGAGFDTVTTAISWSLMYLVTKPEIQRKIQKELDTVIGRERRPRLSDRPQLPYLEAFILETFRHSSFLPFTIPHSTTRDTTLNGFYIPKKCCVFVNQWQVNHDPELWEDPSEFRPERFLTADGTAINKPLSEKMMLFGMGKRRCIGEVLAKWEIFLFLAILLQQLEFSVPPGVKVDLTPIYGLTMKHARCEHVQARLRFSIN
The nature of assay [3]: NFAT Signaling Pathway (AID 444).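 Also: carbachol stimulus at about its EC50 of 1 µM final; % is scaled to controls: 0 for no effect and ±100 for the full control effect.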 Conditions: Jurkat NFAT-bla M1, carbachol, beta-lactamase ratio, 5 h. In short, it runs like this: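 Read-out: CCF4 FRET ratio (460 nm/530 nm) after 1 h RT dye loading, used for %activity and AC50 from titration series. Cells: Jurkat NFAT-β-lactamase/M1 line, treated with compound plus 1 uM carbachol for 5 h, 37 °C.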
Assay [4] in a line: Stat Signaling Pathway (AID 446).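 Also: ME-180 cervical cancer cells given 40 pM IL-6 alongside compound; SIE-controlled beta-lactamase reporter measured as 460/530 nm FRET emission ratio; % is scaled to controls: 0 for no effect and ±100 for the full control effect.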 The method, boiled down:
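IL-6/STAT signaling read in ME-180 cells via an SIE beta-lactamase reporter. Stimulus was 40 pM IL-6 (its AC50) for 5 hrs, so both activation and inhibition register.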

The nature of assay [5]: Cell Viability - BJ (AID 421; calls by dose curve;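 also: potency is read from the fitted curve at half-maximal effect; cells exposed to compound for 40 hours at 37 °C before readout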). Conditions: BJ fibroblast viability, qHTS. The method, boiled down:
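Quantitative HTS: ATP depletion in BJ cells after 40 hr compound exposure in complete culture medium, detected with CellTiter-Glo; AC50 from standard Hill fits.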
(In general: qHTS replaces the single test concentration by a dilution series.)

Assay [6] in a line: Cell Viability - Hek293 (AID 427;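 active = compounds whose dose-response curve shows a full or clear partial loss of cell viability, called from curve shape rather than a numeric limit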;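 also: potency is read from the fitted curve at half-maximal effect; cells exposed to compound for 40 hours at 37 °C before reading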). Conditions: qHTS. The method, boiled down: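 AC50 values derive from Hill-modelled concentration-response of ATP-based luminescence, normalized between DMSO-only and 100 uM tamoxifen controls. Cells were exposed in complete culture medium for 40 hr at 37 °C before detection.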
Assay [7] can be described thus: Cell Viability - HepG2 (AID 433; calls by dose curve;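 also: potency is read from the fitted curve at half-maximal effect; potency for ATP loss meaning cytotoxicity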). The following applies: qHTS. In short, it runs like this: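 Cytotoxicity read as ATP loss (CellTiter-Glo luminescence) after 40 hr compound exposure of HepG2, 1500 cells/well, 37 °C. AC50 by Hill equation; 0% set by DMSO, 100% inhibition by 100 uM tamoxifen.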
Assay [8] is described as follows: Cell Viability - SK-N-SH (AID 435; calls by dose curve; also: potency is read from the fitted curve at half-maximal effect). Conditions: SK-N-SH neuroblastoma cell viability qHTS. In short, it runs like this:
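qHTS cytotoxicity: CellTiter-Glo ATP luminescence after 40 h compound exposure of human neuroblastoma SK-N-SH cells at 37 °C. AC50 derived by Hill-equation fitting, with DMSO as basal and 100 uM tamoxifen as full inhibition.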

A short description of assay [9]: Cell Viability - Jurkat (AID 426;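 active = dose-dependent loss of cell ATP signal giving a full or clear fitted curve, ranked by lower potency value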; also: potency is read from the fitted curve at half-maximal effect). The following applies: qHTS. The method, boiled down:
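Jurkat (Clone E6-1) cells, 5000/well in complete medium, exposed to compounds for 40 hr at 37C; intracellular ATP measured by CellTiter-Glo luminescence after 20 min at room temperature. AC50 from Hill fits.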

As for `O=C(Nc1ccc([N+](=O)[O-])cc1Cl)c1cc(Cl)ccc1O`, the call in [1] was inactive. Also, the Potency in [2] was 3.98 µM (active) and 1.26 µM (active). Besides, the activity change, negative = inhibition in assay [3] (at 17.2 µM (top of the series)) is -101% (active); in assay [3] (at 38 µM (top of the series)), -89.8% (active).

Take `CCOC(=O)c1ncn2c1CN(C)C(=O)c1cc(F)ccc1-2`: the outcome in [1] was inactive. The Potency in [2] is 1.58 µM (active). Further, the activity change, negative = inhibition in [3] (at 38 µM (top of the series)) was -1.55% (inactive).

Regarding `Nc1nnc(-c2cccc(Cl)c2Cl)c(N)n1`, the result in assay [1] and in assay [4] was inactive. In addition, the Potency result in [2] is “inactive”. For the same compound, the activity change, negative = inhibition is -16.5% (inactive) in assay [3] (at 17.2 µM (top of the series)) and 15.4% (inactive) in [3] (at 38 µM (top of the series)).

As for `Nc1c2c(nc3ccccc13)CCCC2`, the compound was called inactive in assay [1] and in assay [4]. The Potency in assay [2] is 3.16 µM (active) and 794 nM (active) and 501 nM (active); in assay [5], > 92 µM (inactive); in assay [6], > 92 µM (inactive); in assay [7], > 92 µM (inactive); in assay [8] it was > 92 µM (inactive).

As to `Clc1ccc2c(c1)C(N1CCNCC1)=Nc1ccccc1O2`, the outcome in [1] and in assay [4] was inactive. In assay [2], the Potency was 12.6 µM (active) and 3.98 µM (active).

With `CN1CCC(=C2c3ccccc3CC(=O)c3sccc32)CC1`, the result in assay [1] and in assay [4] was inactive. Further, the Potency entry in [2] is “inactive”. The activity change, negative = inhibition in assay [3] (at 17.2 µM (top of the series)) is -94.3% (active).

In the case of `Nc1nc2c(ncn2COC(CO)CO)c(=O)[nH]1`, the call in [1] and in [4] was inactive. Besides, in assay [2], the Potency result was “inactive”. Besides, the activity change, negative = inhibition was 3.07% (inactive) in assay [3] (at 17.2 µM (top of the series)) and -0.352% (inactive) in assay [3] (at 38 µM (top of the series)).

As to `Cn1c(=O)c2c(ncn2C)n(C)c1=O`, the outcome in assay [1] and in [4] was inactive. In assay [2], the Potency result is “inactive”. Also, the Potency in assay [5], in [9], in assay [6], in assay [7] and in assay [8] was > 92 µM (inactive) in each case. For the same compound, the activity change, negative = inhibition in assay [3] (at 38 µM (top of the series)) is 3.94% (inactive).

With `CCC1(c2ccccc2)C(=O)NCNC1=O`, the outcome in [1] and in [4] was inactive. Also, the Potency entry in assay [2] was “inactive”. Moreover, the Potency in [5], in [9], in [6], in [7] and in assay [8] was > 92 µM (inactive) in each case. Also, the activity change, negative = inhibition in [3] (at 17.2 µM (top of the series)) is -2.38% (inactive) and -28.2% (inactive); in [3] (at 38 µM (top of the series)) it was 0.117% (inactive).

As for `COc1ccc2c(c1)c(CC(=O)O)c(C)n2C(=O)c1ccc(Cl)cc1`, the compound was classed as inactive in assay [1] and in assay [4]. Besides, the Potency in assay [2] is 10 µM (active); in assay [5], > 92 µM (inactive); in assay [9] it was > 92 µM (inactive); in assay [6], > 92 µM (inactive); in [7], > 92 µM (inactive); in [8], > 92 µM (inactive). For the same compound, the activity change, negative = inhibition in assay [3] (at 17.2 µM (top of the series)) was -5.62% (inactive) and 13.9% (inactive); in assay [3] (at 38 µM (top of the series)), 8.92% (inactive).

`COc1nc(C)nc(Cl)c1NC1=NCCN1`: the compound was called inactive in assay [1] and in assay [4]. Further, in assay [2], the Potency result is “inactive”. Besides, the activity change, negative = inhibition in assay [3] (at 17.2 µM (top of the series)) is -14.9% (inactive); in assay [3] (at 38 µM (top of the series)), 10.4% (inactive).

`O=C1N(c2ccccc2)c2ccccc2C1(Cc1ccncc1)Cc1ccncc1`: the compound was classed as inactive in assay [1] and in [4]. In addition, the Potency in assay [2] is 15.8 µM (active). Also, the activity change, negative = inhibition in assay [3] (at 38 µM (top of the series)) is -6.55% (inactive).

Take `Cn1cnc2c1c(=O)[nH]c(=O)n2C`: the compound was called inactive in assay [1] and in [4]. Also, the activity change, negative = inhibition in assay [3] (at 17.2 µM (top of the series)) was -1.3% (inactive) and 20% (inactive); in assay [3] (at 38 µM (top of the series)), 4.74% (inactive).

As to `Cc1cn([C@H]2C=C[C@@H](CO)O2)c(=O)[nH]c1=O`, the result in [1] and in assay [4] was inactive. Further, the Potency in [5], in assay [9], in [6], in assay [7] and in assay [8] was > 92 µM (inactive) in each case. Also, the activity change, negative = inhibition in assay [3] (at 17.2 µM (top of the series)) was 6.73% (inactive).

In the case of `CN1C(C(=O)Nc2ccccn2)=C(O)c2ccccc2S1(=O)=O`, the result in [1] and in [4] was inactive. For the same compound, the Potency entry in assay [2] is “inactive and 20 µM (active)”. Besides, the activity change, negative = inhibition was 9.4% (inactive) and 2.14% (inactive) and -3.58% (inactive) in [3] (at 17.2 µM (top of the series)); -8.1% (inactive) in [3] (at 38 µM (top of the series)).

`Cc1cn([C@H]2C[C@H](N=[N+]=[N-])[C@@H](CO)O2)c(=O)[nH]c1=O`: the result in assay [1] and in [4] was inactive. In addition, the Potency in [5], in assay [9], in assay [6], in assay [7] and in [8] was > 92 µM (inactive) throughout. The activity change, negative = inhibition in assay [3] (at 17.2 µM (top of the series)) is 15.9% (inactive).

As to `COc1cc2nc(N3CCN(C(=O)c4ccco4)CC3)nc(N)c2cc1OC`, the Potency entry in assay [2] is “inactive”. Moreover, the result in [4] was inactive.

On to `NC12CC3CC(CC(C3)C1)C2`, for which the outcome in [1] and in assay [4] was inactive. Also, the activity change, negative = inhibition was 5.54% (inactive) in [3] (at 17.2 µM (top of the series)) and -1.81% (inactive) in assay [3] (at 38 µM (top of the series)).

In the case of `CN(C)C(=N)N=C(N)N`, the compound was called inactive in [1] and in assay [4]. Besides, the activity change, negative = inhibition in assay [3] (at 17.2 µM (top of the series)) is -11.6% (inactive).

Consider `O=C(C1CCCCC1)N1CC(=O)N2CCc3ccccc3C2C1` (stereo unspecified), for which the outcome in [1] and in assay [4] was inactive. Besides, the activity change, negative = inhibition in [3] (at 17.2 µM (top of the series)) is -4.85% (inactive) and -1.54% (inactive).

Regarding `Cc1cnc(C(=O)NCCc2ccc(S(=O)(=O)NC(=O)NC3CCCCC3)cc2)cn1`, the result in [1] and in assay [4] was inactive. Besides, the activity change, negative = inhibition in assay [3] (at 17.2 µM (top of the series)) is -11% (inactive) and -0.964% (inactive); in [3] (at 38 µM (top of the series)) it was -4.17% (inactive).

In the case of `COC(=O)Nc1nc2ccc(C(=O)c3cccs3)cc2[nH]1`, in assay [2], the Potency was 5.01 µM (active) and 1.58 µM (active) and 794 nM (active). Also, the activity change, negative = inhibition in [3] (at 17.2 µM (top of the series)) is -68.4% (active). Moreover, the result in assay [4] was inactive.

As for `COc1cc2nc(N3CCN(C(=O)C4COc5ccccc5O4)CC3)nc(N)c2cc1OC` (stereo unspecified), the outcome in assay [1] and in [4] was inactive.

Consider `NC(=O)NO`, for which the compound was classed as inactive in assay [1] and in assay [4]. Moreover, the activity change, negative = inhibition in [3] (at 38 µM (top of the series)) is 9.2% (inactive).

In the case of `OCCN(CCO)c1nc(N2CCCCC2)c2nc(N(CCO)CCO)nc(N3CCCCC3)c2n1`, the activity change, negative = inhibition in assay [3] (at 17.2 µM (top of the series)) is 7.02% (inactive) and -24.7% (inactive); in assay [3] (at 38 µM (top of the series)) it was -0.6% (inactive). Moreover, in assay [4], the outcome was inactive.

For the origin of these results see PubChem BioAssay (NCATS).
